# proKLK7 act – proKLK7 zymogen activators, primary screen, biochemical, fluorescence intensity; purified proKLK7, EDANS-DABCYL substrate fluorescence; 100% is mature enzyme control, 0% vehicle; activation, % at 7 µM; 370,000 compounds, 0.9% hits;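 active = activation above the mean of all tested compounds plus 3 SD, computed per campaign excluding outliers beyond control limits, cut at about 13% in these data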
# Target sequence (P49862 whole entry, looked up): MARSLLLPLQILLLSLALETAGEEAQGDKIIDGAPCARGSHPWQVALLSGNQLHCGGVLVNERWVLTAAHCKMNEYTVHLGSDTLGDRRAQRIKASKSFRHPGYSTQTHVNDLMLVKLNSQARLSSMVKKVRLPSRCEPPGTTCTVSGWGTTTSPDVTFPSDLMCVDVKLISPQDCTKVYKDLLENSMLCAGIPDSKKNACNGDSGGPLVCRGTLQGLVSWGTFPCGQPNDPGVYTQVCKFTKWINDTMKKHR
# ADAM17 inh – ADAM17 inhibitors, primary screen, biochemical, QFRET; 370,000 compounds, 0.83% hits; inhibition, % at 6.95 µM; Disintegrin and metalloproteinase domain-containing protein 17 (Homo sapiens), P78536; AID 720648, 2013; recombinant ADAM17, EDANS/DABCYL FRET peptide cleavage;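 active = inhibition above the mean of compounds lying between control limits plus 3 SD, set per campaign, cut at about 8.5% in these data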
# FGF22 binding – binders of human FGF22 protein, primary screen, FGF22 synaptogenesis inhibitor project, biophysical, thermal shift, single point; recombinant FGF22 thermal shift, SYPRO orange fluorescence; percent of sucrose octasulfate shift, DMSO zero; activity (Tm shift, normalised), % at 9.99 µM; 340,000 compounds, 1.5% hits; Fibroblast growth factor 22 (Homo sapiens), Q9HCT0;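 active = mean Tm shift, scaled 0 neutral to 100 positive control, at about 1.3% or above, every replicate too, limit read from the data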
# Target sequence (Q9HCT0 whole entry, looked up): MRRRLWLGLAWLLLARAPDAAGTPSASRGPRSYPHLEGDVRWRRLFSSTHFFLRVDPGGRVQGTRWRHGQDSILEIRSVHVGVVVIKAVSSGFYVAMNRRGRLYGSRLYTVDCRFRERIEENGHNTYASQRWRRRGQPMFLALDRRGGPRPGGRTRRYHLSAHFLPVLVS
# Ecoli rRNA inh – reduced GFP signal of wild-type E. coli, primary screen, bacterial rRNA inhibitor project, GFP/RFP fluorescence, OD600, single point; E. coli WT GFP vs humanized-ribosome RFP mutants, 24 h; active compounds read low; DMSO median 0, no signal -100; GFP signal change (wild-type ribosome), % (no concentration beside the values); 350,000 compounds, 1.6% hits; AID 720706, 2013;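 active = significant combined selectivity score with lowered wild-type GFP, culture density cut under 30%, mutant RFP and density less affected; inactive = any of these conditions unmet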
# ADAM10 inh – human ADAM10 inhibitors, primary screen, biochemical, QFRET, HTS. AID 720582, 2013. 370,000 compounds, 0.62% hits. inhibition, % at 7 µM. recombinant ADAM10, EDANS/DABCYL FRET peptide cleavage, 3 h. Disintegrin and metalloproteinase domain-containing protein 10 (Homo sapiens), O14672;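 active = inhibition above a per-campaign cutoff equal to the mean of compounds falling between control-based bounds plus 3 SD, cut at about 20% in these data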
# A number is an active result; 0 = inactive; - = no result shown. Rows were chosen to be rich in hits. Some 3.8% of all compounds tested hit in one or more screens of this group.
SMILES,proKLK7 act,ADAM17 inh,FGF22 binding,Ecoli rRNA inh,ADAM10 inh
O=C(C[C@@H]1C=C[C@@H](NS(=O)(=O)c2ccccc2)[C@@H](CO)O1)N1CCc2ccccc2C1,-,-,0,0,-
COc1ccc(N(C)S(=O)(=O)c2ccc(Cl)c(C(=O)NCCc3ccc(Cl)cc3)c2)cc1,0,0,43,0,0
Cc1ccc(C(=O)Nc2cccc(C(O)c3ccccc3)c2)cc1 (stereo unspecified),0,0,0,-32.8,0
C[C@@H]1CN([C@H](C)CO)C(=O)Cc2cc(NC(=O)Nc3cccc4ccccc34)ccc2O[C@@H]1CN(C)Cc1ccc(Oc2ccccc2)cc1,-,-,0,0,-
C/[N+]([O-])=C/c1c(OCc2ccc(Cl)cc2Cl)ccc2ccccc12,0,0,44.9,0,0
COc1ccc(C2(CNC(=O)C(=O)Nc3ccc(C)cc3)CCOCC2)cc1,0,0,43,0,0
COc1ccc(NC(=O)CN(C)C(=O)C2CC(=O)N(CCc3ccc(OC)c(OC)c3)C2)cc1 (stereo unspecified),0,0,0,0,0
Cc1ccc(CNCC(=O)Nc2ccc(C)cc2Br)cc1,0,0,43.6,0,0
CN(CC(=O)NC(=O)NCc1ccccc1)Cc1cccc(Cl)c1Cl,0,0,0,-37.6,0
CCn1c(C)nc2cc(C(=O)N/N=C/c3ccc(OC)c(O)c3)ccc21,0,0,0,-23,0
Cc1ccccc1COc1ccc(/C=C(\C#N)C(N)=O)cc1,0,0,43.9,0,0
O=C1CN(S(=O)(=O)c2ccc(Cl)cc2)c2ccccc2N1,0,0,0,-22,0
Cc1ccccc1OCC(O)Cn1c(Br)nc2c1c(=O)n(C)c(=O)n2C (stereo unspecified),0,0,0,0,0
NNC(=O)c1ccc(-c2ccccc2F)cc1,0,0,0,-,0
Cn1cc(Cl)c(C(=O)Nc2cnn(Cc3ccc(F)cc3)c2)n1,0,0,0,0,0
C[C@@H]1CCCCO[C@@H](CN(C)Cc2ccccc2)[C@@H](C)CN([C@@H](C)CO)C(=O)c2cc(NS(=O)(=O)c3ccc(Cl)cc3)ccc2O1,-,-,-,0,-
c1ccc2c(C3=NNC(=NC4CCCCC4)SC3)c[nH]c2c1,0,0,0,-33.7,0
COc1ccc(NC(=O)N(C)C[C@@H]2OCCCC[C@@H](C)Oc3ccc(NS(=O)(=O)c4c(C)noc4C)cc3C(=O)N([C@H](C)CO)C[C@H]2C)cc1,-,-,0,0,-
COc1ccc(/C=C/C(=O)NCCc2nc3ccccc3[nH]2)cc1,0,0,0,-26,0
CC(C)C(=O)Nc1cc(S(=O)(=O)Nc2ccc(Cl)cc2)ccc1Cl,0,0,0,0,0
CC(=O)c1cn(Cc2ccccc2)c(=O)[nH]c1=O,0,0,43,0,0
COc1cc(/C=C2/SC(=S)N(Cc3ccccc3)C2=O)ccc1OCC(=O)O,0,0,0,0,0
Cc1cc(C)n2nc(SCC(=O)N(Cc3ccccc3)C3CCS(=O)(=O)C3)nc2n1 (stereo unspecified),0,0,42.9,0,0
O=C(COC(=O)c1cccc(O)c1)Nc1ccc(OC(F)F)cc1,0,0,0,-25.1,0
CCCC/C(O)=C1\C(=O)CCCC1=NCCc1c(C)[nH]c2ccc(OC)cc12,0,0,0,-18,0
SMILES,proKLK7 act,ADAM17 inh,FGF22 binding,Ecoli rRNA inh,ADAM10 inh
CN(C)C(=O)C[C@H]1CC[C@H]2[C@@H](COc3ccc(NC(=O)c4ccc(F)cc4)cc3C(=O)N2C)O1,-,-,0,0,-
CSCc1ccc(C(=O)OCc2nc3ccccc3s2)o1,0,0,42.9,-15.5,0
COc1ccc(N(C)S(=O)(=O)c2cccc(C(=O)Nc3nc(C)cs3)c2)cc1,0,0,0,0,0
Cc1ccccc1OCC(O)Cn1c(NCc2ccco2)nc2c1c(=O)n(C)c(=O)n2C (stereo unspecified),0,0,0,-26.1,0
CO[C@H](CN(C)S(=O)(=O)c1cccc(Cl)c1)[C@@H](C)CN([C@H](C)CO)S(=O)(=O)c1cccc(Cl)c1,-,-,-,0,-
CCN(Cc1cnn(C)c1)C(=O)c1ccc(OC2CCN(S(=O)(=O)N(C)C)CC2)cc1,0,0,43.7,0,0
CS(=O)(=O)N(CC(=O)NCCSc1ccccn1)c1cccc2ccccc12,0,0,0,0,0
C[C@@H]1CN([C@@H](C)CO)C(=O)c2cc(C3=CCCC3)cnc2O[C@H]1CN(C)Cc1cccnc1,-,-,0,0,-
Cc1ccc(C)c(COC(=O)c2cccc(S(=O)(=O)N3CCCC3)c2)c1,0,0,0,0,0
C[C@@H]1CCCCO[C@H](CN(C)C(=O)Nc2ccc3c(c2)OCO3)[C@H](C)CN([C@@H](C)CO)C(=O)c2cc(NC(=O)Nc3ccc4c(c3)OCO4)ccc2O1,-,-,0,0,-
CCOC(=O)CCc1c(C)c2ccc(OC3CCCCC3=O)cc2oc1=O (stereo unspecified),0,0,0,-21.3,0
CCCn1c(N)c(N(CCOC)C(=O)/C=C/c2ccc(C(=O)OC)cc2)c(=O)[nH]c1=O,0,0,42.9,0,0
C/C=C/c1ccc2c(c1)O[C@@H](CN(C)C(=O)C1CCCCC1)[C@@H](C)CN([C@@H](C)CO)S2(=O)=O,-,-,-,0,-
O=C(N/N=C/c1cccc(Oc2ccccc2)c1)c1cccc(Br)c1,0,0,0,0,0
COc1ccc(N2CCN(C(=O)c3cc4c(s3)-c3ccccc3OC4)CC2)cc1,0,0,0,0,0
COc1cccc(S(=O)(=O)N2CCCCN3[C@H](CO)[C@H](c4ccc(C5=CCCCC5)cc4)[C@H]3C2)c1,-,-,-,-32,-
COc1ccc(C)cc1NC(=S)NNC(=O)c1c(Br)cnn1C,0,0,44,0,0
S=C(Nc1ccc(Cl)c(Cl)c1)NC1CCCCC1,-,-,0,0,-
Cc1ccc(-c2cc(C(=O)Nc3ccc(S(=O)(=O)Nc4onc(C)c4C)cc3)c3ccccc3n2)cc1,0,0,1.7,0,0
CCCNC(=O)[C@@H]1[C@@H](CO)[C@@H]2Cn3c(ccc(-c4ccccc4)c3=O)[C@@H]2N1CC1CC1,-,-,0,0,-
Cc1csc(NC(=O)c2cc(-c3ccncc3)nc3ccccc23)n1,0,0,43.8,0,0
O=C(Cn1cc(C(=O)c2ccco2)c2ccccc21)Nc1ccccc1F,0,0,0,-21.7,0
O=C(O)c1ccccc1OC(=O)C12CC3CC(CC(C3)C1)C2,0,0,43.1,0,0
COc1ccc(NC(=O)N(C)C[C@H]2Oc3ccc(NC(=O)CCCCCC(=O)Nc4ccccc4N)cc3C(=O)N([C@@H](C)CO)C[C@@H]2C)cc1,-,-,0,0,-
NS(=O)(=O)c1ccc(N/C=C\C(=O)c2ccncc2)cc1,0,0,43,0,0
Cc1cc(C(=O)Nc2cccc3c2O[C@@H](CN(C)Cc2ccc(-c4ccccc4)cc2)[C@H](C)CN([C@H](C)CO)C3=O)n(C)n1,-,-,0,0,-

# Source: PubChem BioAssay (several laboratories)
